Source: PubChem BioAssay (NCATS)
Where “and” joins values, the source holds several entries; their conditions need not be identical. Equal values may be shown once. Records with an inconclusive call do not appear. Calls of active or inactive are those of the source. Unless noted, calls follow the shape of the dose curve; as a rule, active = well fitted curve in the direction sought with a large enough effect; inconclusive = small, poorly fitted or top-dose-only effect, or another doubt; inactive = no such curve, though single readings can be large; an effect the other way counts as inactive or inconclusive.

What was measured:
[1] = qHTS assay for small molecule agonists of the antioxidant response element (ARE) signaling pathway measured by Nrf2-dependant transcriptional activity (AID 720636; active = well fitted curve in the direction sought with a large enough effect in the repeat runs; an effect the other way counts as inactive or inconclusive; also: % of control where 0% means no effect); conditions: ARE-luc HepG2, Nrf2 luciferase reporter, 16 h; series mostly up to 92.4 µM
Summary of the method: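 Quantitative HTS format in HepG2 cells stably expressing an ARE-luciferase reporter; 16 hr compound treatment at 37 C, luciferase signal detected with ONE-Glo.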

[2] = qHTS assay for small molecule agonists of the antioxidant response element (ARE) signaling pathway measured by Nrf2-dependant transcriptional activity - cell viability counter screen (AID 720653; active = well fitted curve in the direction sought with a large enough effect in the repeat runs; an effect the other way counts as inactive or inconclusive; also: potency is read from the fitted curve at half-maximal effect; as to max response: % is scaled to controls: 0 for no effect and ±100 for the full control effect); conditions: ARE-bla HepG2 viability, CellTiter-Glo ATP luminescence, 16 h; max response: active compounds read low
Summary of the method: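 Cytotoxicity counter screen: intracellular ATP quantified by CellTiter-Glo luminescence in the same ARE-bla HepG2 plates, after 16 h compound exposure and a 2 h beta-lactamase substrate step.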

[3] = molecular target: T1, Hexokinase-4 (Homo sapiens) + Glucokinase regulatory protein (Homo sapiens) (UniProt P35557+Q14397); test: qHTS assay for inhibitors of recombinant human GCK-GKRP interaction: Diaphorase-coupled assay (AID 743205); conditions: G6PDH/diaphorase resorufin fluorescence; series mostly up to 57.5 µM
Summary of the method: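 Resorufin fluorescence (525/590 nm), read each minute over 30 min, reports GCK activity coupled via G6PDH and diaphorase. Reaction: 10 nM GST-GCK, 10 nM FLAG-GKRP, 5 mM glucose, 0.4 mM ATP, 0.15 mM NADP+, 0.1 mM resazurin.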

[4] = molecular target: T1, Hexokinase-4 (Homo sapiens) + Glucokinase regulatory protein (Homo sapiens); test: qHTS assay for inhibitors of recombinant human GCK-GKRP interaction: ADP-Glo assay (AID 743206); conditions: ADP-Glo luminescence, 60 min, 0% = vehicle-only wells with enzyme present; series mostly up to 76.9 µM;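 also: plate controls were DMSO plus enzyme for no effect and no enzyme for full effect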
Summary of the method: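 GST-GCK and FLAG-GKRP (15 nM each in the dispensed mix, with 2 uM S6P) react with 0.4 mM ATP and 5 mM glucose (final) in Hepes pH 7.6 for 60 min at room temperature. ADP is measured by ADP-Glo luminescence.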

[5] = molecular target: T1, Hexokinase-4 (Homo sapiens) + Glucokinase regulatory protein (Homo sapiens); test: qHTS assay for inhibitors of recombinant human GCK-GKRP interaction: HTRF assay (AID 743207); conditions: recombinant GCK-GKRP HTRF binding, 60 min, with sorbitol-6-phosphate; series mostly up to 57.5 µM;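 also: 0% = DMSO with GCK present and -100% = DMSO wells lacking GCK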
Summary of the method: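 HTRF read-out (ex 320 nm; 615/665 nm emission) after 60 min RT equilibration of 5 nM GST-GCK, 5 nM FLAG-GKRP, 2 uM S6P, compound and anti-FLAG/anti-GST detection antibodies; signal normalized between DMSO wells with and without GCK.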

[6] = qHTS Assay for Identifying Gametocytocidal Compounds (AID 743244);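 also: % is scaled to controls: 0 for no effect and ±100 for the full control effect; actives lower the fluorescent signal which means gametocytes are killed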; conditions: P. falciparum 3D7 stage III-V gametocytes, alamarBlue, 72 h; max response: active compounds read low
Summary of the method: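 Stage III-V P. falciparum 3D7 gametocytes, 20,000 per well, were exposed to compounds for 72 h at 37C, 5% CO2. AlamarBlue was then added for 24 h and viability was read as fluorescence at Ex 525/Em 598 nm.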

[7] = qHTS assay for cell viability of HEK293 cells (AID 743288); conditions: ATP luminescence (CellTiter-Glo), 18 h, active compounds read low; also: % is scaled to controls: 0 for no effect and ±100 for the full control effect; nearly all actives have a fitted effect of over 50% in size
Summary of the method: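 Environmental chemicals tested in qHTS format against parental HEK293 cells; 18 h treatment, 37 C; read-out ATP luminescence (CellTiter-Glo), 30 min RT development.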

[8] = qHTS assay for cell viability of the p53RE-bla HCT-116 cell line (AID 743292); conditions: p53RE-bla HCT-116 viability, ATP luminescence, 16 h; series mostly up to 95 µM; also: nearly all actives have a fitted effect of over 55% in size; also: potency is read from the fitted curve at half-maximal effect
Summary of the method: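 Viability of compound-treated p53RE-bla HCT-116 cells is taken from ATP-dependent luciferase luminescence. Treatment lasts 16 h at 37 C after a 5 h settling period; detection follows 30 min at room temperature.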

[9] = qHTS assay for small molecule antagonists of the retinoid-related orphan receptor gamma (ROR-gamma) signaling pathway - cell viability counter screen (AID 720652; active = well fitted curve in the direction sought with a large enough effect in the repeat runs; an effect the other way counts as inactive or inconclusive;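 also: compound exposure lasted 16 hr before ATP read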; also: potency is read from the fitted curve at half-maximal effect); conditions: RORgamma reporter cell line viability counter screen; series mostly up to 92.2 µM
Summary of the method: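 Luminescence from CellTiter-Glo after 30 min at room temperature reported cellular ATP as the cytotoxicity measure. Cells were the CHO reporter line with doxycycline-induced ROR-gamma expression, exposed to compound for 16 hr at 37 C.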

T1 sequence (P35557 whole entry, looked up): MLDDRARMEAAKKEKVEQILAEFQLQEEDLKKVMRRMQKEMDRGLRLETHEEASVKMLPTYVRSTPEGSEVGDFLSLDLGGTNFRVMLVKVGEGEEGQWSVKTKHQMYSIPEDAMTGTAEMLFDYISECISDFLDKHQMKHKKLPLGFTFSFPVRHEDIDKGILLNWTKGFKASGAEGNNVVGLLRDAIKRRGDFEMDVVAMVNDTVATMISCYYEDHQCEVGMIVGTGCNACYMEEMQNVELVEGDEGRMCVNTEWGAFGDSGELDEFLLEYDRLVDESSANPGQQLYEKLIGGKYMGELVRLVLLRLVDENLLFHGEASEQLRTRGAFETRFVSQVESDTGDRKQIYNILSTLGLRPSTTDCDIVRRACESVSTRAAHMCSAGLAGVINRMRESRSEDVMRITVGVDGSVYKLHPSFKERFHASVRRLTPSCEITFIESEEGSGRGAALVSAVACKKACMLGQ
T1 sequence (Q14397 whole entry, looked up): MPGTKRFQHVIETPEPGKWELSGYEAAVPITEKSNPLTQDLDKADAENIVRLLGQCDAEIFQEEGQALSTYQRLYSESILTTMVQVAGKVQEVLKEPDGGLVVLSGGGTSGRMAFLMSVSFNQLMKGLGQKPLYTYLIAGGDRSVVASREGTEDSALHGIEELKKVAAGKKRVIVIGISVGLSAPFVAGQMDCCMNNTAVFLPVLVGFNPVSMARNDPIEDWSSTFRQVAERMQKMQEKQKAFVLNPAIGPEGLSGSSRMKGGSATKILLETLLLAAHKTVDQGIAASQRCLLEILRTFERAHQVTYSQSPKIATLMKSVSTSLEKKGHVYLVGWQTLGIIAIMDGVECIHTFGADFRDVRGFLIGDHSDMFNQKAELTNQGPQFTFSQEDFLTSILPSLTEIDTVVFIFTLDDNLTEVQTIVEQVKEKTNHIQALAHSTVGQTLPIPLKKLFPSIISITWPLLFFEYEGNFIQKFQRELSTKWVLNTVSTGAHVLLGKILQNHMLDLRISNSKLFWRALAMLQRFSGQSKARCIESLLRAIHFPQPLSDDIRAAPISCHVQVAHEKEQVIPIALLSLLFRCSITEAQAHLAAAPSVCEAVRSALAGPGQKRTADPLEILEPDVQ

COc1ccc(Cl)cc1C(=O)NCCc1ccc(S(=O)(=O)NC(=O)NC2CCCCC2)cc1
inactive: outcome [1] | max response [2] -18.1% | outcome [3] | outcome [4] | outcome [5] | max response [6] 54% and 5.04% | max response [7] -4.82% | Potency [8]

Cc1c(O)cccc1C(=O)N[C@@H](CSc1ccccc1)[C@H](O)CN1C[C@H]2CCCC[C@H]2C[C@H]1C(=O)NC(C)(C)C
inactive: outcome [1] | max response [6] 0.0084%
active: Potency [9] 66.8 µM | Potency [2] 44.7 µM | Potency [8] 28.2 µM

CC(CN1c2ccccc2Sc2ccccc21)N(C)C (stereo not given)
inactive: outcome [1] | max response [2] -20.1% | outcome [3] | outcome [4] | outcome [5] | max response [7] -10.5%

C[C@]12C[C@H](O)[C@H]3[C@@H](CCC4=CC(=O)CC[C@@]43C)[C@@H]1CC[C@@H]2C(=O)CO
inactive: outcome [1] | Potency [9] | max response [2] -15.9% and -13% | outcome [3] | outcome [4] | outcome [5] | max response [7] -14.2% and 1.25% | Potency [8]

NCCNCCNCCN
inactive: outcome [1] | Potency [9] | max response [2] -12.2% | max response [6] -8.14% | max response [7] -5.67% | Potency [8]

C[C@]12CC[C@@H]3c4ccc(O)cc4CC[C@H]3[C@@H]1CCC2=O
inactive: outcome [1] | max response [2] -0.718% | outcome [3] | outcome [4] | max response [6] -6.45% and 30.5% | max response [7] -13% | Potency [8]

Cc1cc(CC(=O)O)n(C)c1C(=O)c1ccc(Cl)cc1
inactive: outcome [1] | Potency [9] | max response [2] -9.23% | max response [7] 2.85% | Potency [8]
